Experimental data taken from PMC7862700, “An all-to-all approach to the identification of sequence-specific readers for epigenetic DNA modifications on cytosine”.

Columns and labels:
Test in all cases: DAPPL (digital affinity profiling via proximity ligation, sequencing); 10 mM Tris-HCl pH 7.5, 50 mM NaCl, 1 mM DTT, 4% glycerol, room temperature, 30 min; GST-TFs on glutathione beads, 16-mer random dsDNA library, 0.1% formaldehyde crosslink after washing; high values mean tight binding
Details in all cases: protein: recombinant; tags: N-terminal GST; dsDNA, one strand shown
FLI1 = biological target: T1, FLI1 (Homo sapiens, UniProt Q01543 1-452)
T1 sequence: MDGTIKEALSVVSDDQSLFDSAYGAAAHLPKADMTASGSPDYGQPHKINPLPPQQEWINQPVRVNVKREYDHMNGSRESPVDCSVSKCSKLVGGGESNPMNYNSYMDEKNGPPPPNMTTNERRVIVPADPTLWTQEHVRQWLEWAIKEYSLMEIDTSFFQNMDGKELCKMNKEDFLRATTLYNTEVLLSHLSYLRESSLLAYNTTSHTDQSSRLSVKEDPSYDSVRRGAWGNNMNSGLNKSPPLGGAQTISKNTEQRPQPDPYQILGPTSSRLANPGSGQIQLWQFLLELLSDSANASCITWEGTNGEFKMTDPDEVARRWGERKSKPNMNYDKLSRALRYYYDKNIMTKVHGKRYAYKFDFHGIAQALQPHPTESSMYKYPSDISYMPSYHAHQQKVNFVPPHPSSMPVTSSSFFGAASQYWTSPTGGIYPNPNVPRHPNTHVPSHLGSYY
How it was run: (§1)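 After expression in yeast as GST fusions, human transcription factors were bound to glutathione beads, DNA-barcoded and mixed with a tag-only sample. The pools were incubated with 200 nmole of a 16-mer random double-stranded DNA library in Tris/NaCl/DTT/glycerol buffer (30 min, room temperature), washed and crosslinked with 0.1% formaldehyde. Proximity ligation with BsaI/T4 ligase ran for 1 h at 37 °C, before PCR amplification and sequencing on an Illumina NextSeq500. Binding signal is a hexamer's read frequency for a factor divided by its frequency for the tag-only sample.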

GABPA = biological target: T2, GABPA (Homo sapiens, UniProt Q06546 1-454)
T2 sequence: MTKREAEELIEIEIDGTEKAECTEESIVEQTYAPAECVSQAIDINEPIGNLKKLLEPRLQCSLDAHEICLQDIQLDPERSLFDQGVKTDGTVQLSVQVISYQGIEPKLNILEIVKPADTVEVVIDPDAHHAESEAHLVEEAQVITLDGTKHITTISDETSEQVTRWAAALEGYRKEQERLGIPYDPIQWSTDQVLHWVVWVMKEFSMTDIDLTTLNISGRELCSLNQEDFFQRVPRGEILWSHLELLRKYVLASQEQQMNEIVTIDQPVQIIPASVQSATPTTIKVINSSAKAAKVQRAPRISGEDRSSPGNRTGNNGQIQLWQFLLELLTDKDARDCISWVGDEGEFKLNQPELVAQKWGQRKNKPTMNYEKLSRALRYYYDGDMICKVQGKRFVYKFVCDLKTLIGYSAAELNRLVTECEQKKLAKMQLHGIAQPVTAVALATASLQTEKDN
How it was run: as §1

ERG = biological target: T3, ERG (Homo sapiens, UniProt P11308 1-479)
T3 sequence: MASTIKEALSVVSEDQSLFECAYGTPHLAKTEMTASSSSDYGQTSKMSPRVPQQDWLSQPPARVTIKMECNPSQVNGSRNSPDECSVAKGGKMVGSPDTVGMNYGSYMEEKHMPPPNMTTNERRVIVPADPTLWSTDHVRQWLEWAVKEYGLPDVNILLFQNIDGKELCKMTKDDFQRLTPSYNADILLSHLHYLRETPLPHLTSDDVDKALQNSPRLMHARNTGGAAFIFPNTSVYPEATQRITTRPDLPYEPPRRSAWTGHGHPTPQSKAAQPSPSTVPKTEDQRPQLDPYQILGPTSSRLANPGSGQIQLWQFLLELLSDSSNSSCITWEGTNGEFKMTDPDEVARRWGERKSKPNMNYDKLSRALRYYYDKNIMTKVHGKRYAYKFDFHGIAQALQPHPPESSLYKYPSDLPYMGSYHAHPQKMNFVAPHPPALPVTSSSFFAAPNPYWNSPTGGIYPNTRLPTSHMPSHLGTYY
How it was run: as §1

ELF1 = ELF1 (Homo sapiens, UniProt P32519 1-619)
How it was run: as §1

EHF = biological target: T4, EHF (Homo sapiens, UniProt Q9NZC4 1-300)
T4 sequence: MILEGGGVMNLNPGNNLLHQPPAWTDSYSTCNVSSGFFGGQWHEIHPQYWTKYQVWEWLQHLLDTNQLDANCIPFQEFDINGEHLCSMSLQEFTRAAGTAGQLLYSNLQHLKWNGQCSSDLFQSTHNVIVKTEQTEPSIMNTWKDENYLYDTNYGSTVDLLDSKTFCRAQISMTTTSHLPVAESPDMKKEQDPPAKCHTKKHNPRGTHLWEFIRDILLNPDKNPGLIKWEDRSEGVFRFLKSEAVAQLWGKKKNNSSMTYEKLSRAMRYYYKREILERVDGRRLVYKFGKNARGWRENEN
How it was run: as §1

SPI1 = SPI1 (Homo sapiens, UniProt P17947 1-270)
How it was run: as §1

SPIB = SPIB (Homo sapiens, UniProt Q01892 1-262)
How it was run: as §1

ELK3 = biological target: T5, ELK3 (Homo sapiens, UniProt P41970 1-407)
T5 sequence: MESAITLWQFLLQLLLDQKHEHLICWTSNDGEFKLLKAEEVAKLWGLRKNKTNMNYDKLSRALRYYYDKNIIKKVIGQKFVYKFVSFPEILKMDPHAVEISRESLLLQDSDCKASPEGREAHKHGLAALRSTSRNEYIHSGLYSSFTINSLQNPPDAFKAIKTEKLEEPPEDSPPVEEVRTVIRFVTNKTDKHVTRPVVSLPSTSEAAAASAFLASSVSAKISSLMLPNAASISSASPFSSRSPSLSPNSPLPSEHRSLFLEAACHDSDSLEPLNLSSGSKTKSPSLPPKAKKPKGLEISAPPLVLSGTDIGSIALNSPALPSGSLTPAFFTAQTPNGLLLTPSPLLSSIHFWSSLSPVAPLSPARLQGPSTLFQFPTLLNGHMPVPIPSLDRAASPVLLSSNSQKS
How it was run: as §1

FEV = biological target: T6, FEV (Homo sapiens, UniProt Q99581 1-238)
T6 sequence: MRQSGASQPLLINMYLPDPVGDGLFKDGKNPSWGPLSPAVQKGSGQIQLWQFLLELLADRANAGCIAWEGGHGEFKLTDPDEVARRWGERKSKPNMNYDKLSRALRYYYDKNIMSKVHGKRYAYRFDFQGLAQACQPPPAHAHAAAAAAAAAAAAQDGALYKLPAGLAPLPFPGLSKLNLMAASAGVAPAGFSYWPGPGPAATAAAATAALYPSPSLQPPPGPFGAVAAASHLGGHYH
How it was run: as §1

SPIB, sequence (Q01892 whole entry): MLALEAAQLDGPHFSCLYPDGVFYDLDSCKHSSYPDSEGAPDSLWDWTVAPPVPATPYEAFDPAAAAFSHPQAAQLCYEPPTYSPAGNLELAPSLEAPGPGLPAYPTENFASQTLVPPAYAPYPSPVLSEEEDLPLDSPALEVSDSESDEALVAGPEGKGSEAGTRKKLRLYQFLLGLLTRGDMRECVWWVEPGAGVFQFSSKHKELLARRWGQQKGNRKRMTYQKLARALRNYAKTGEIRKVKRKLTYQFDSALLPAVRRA
ELF1, sequence (P32519 whole entry): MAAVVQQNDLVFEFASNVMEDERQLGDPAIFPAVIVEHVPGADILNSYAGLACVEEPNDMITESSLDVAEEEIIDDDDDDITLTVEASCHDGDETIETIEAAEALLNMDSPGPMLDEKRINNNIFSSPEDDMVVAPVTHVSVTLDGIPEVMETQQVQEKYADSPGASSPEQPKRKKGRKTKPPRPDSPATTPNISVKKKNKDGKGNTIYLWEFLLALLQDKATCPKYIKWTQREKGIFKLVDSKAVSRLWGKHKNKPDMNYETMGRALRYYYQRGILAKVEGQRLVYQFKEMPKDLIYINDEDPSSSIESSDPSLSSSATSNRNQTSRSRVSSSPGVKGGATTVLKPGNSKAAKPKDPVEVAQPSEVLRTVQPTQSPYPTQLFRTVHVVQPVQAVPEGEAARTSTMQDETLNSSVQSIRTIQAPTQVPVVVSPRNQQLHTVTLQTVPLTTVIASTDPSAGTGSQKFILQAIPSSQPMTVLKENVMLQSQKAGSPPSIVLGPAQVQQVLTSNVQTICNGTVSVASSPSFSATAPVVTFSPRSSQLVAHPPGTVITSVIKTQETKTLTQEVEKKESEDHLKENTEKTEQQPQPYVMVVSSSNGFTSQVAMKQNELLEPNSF

Sequence: CATTAC
- binding signal (FLI1): 1.09 fold enrichment (6-mer frequency, TF over GST control)
- binding signal (GABPA): 1.2 fold enrichment (6-mer frequency, TF over GST control)
- binding signal (ERG): 1.06 fold enrichment (6-mer frequency, TF over GST control)
- binding signal (ELF1): 1.17 fold enrichment (6-mer frequency, TF over GST control)
- binding signal (EHF): 1.13 fold enrichment (6-mer frequency, TF over GST control)
- binding signal (SPI1): 1.1 fold enrichment (6-mer frequency, TF over GST control)
- binding signal (SPIB): 1.17 fold enrichment (6-mer frequency, TF over GST control)
- binding signal (ELK3): 1.15 fold enrichment (6-mer frequency, TF over GST control)
- binding signal (FEV): 1.12 fold enrichment (6-mer frequency, TF over GST control)
